Measured values as given in publication PMC4336329 (PLoS ONE, 2015).
Out of some 310,000 compounds screened, about 14,000 (4.5%) showed an effect of 50% or more. Effects have a minus sign here. The list comes from a sample in which strong results are over-represented; it also holds similar structures and randomly drawn compounds.

Molecular target: human ether-à-go-go-related gene (hERG) potassium channel (human, UniProt Q12809)
Assay: primary screen, population patch clamp on CHO cells stably expressing hERG; higher = less effect of the substance
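Also: peak tail current of the secondary pulse compared with the same well before compound.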

Chain of human ether-à-go-go-related gene (hERG) potassium channel (Q12809 whole entry, looked up): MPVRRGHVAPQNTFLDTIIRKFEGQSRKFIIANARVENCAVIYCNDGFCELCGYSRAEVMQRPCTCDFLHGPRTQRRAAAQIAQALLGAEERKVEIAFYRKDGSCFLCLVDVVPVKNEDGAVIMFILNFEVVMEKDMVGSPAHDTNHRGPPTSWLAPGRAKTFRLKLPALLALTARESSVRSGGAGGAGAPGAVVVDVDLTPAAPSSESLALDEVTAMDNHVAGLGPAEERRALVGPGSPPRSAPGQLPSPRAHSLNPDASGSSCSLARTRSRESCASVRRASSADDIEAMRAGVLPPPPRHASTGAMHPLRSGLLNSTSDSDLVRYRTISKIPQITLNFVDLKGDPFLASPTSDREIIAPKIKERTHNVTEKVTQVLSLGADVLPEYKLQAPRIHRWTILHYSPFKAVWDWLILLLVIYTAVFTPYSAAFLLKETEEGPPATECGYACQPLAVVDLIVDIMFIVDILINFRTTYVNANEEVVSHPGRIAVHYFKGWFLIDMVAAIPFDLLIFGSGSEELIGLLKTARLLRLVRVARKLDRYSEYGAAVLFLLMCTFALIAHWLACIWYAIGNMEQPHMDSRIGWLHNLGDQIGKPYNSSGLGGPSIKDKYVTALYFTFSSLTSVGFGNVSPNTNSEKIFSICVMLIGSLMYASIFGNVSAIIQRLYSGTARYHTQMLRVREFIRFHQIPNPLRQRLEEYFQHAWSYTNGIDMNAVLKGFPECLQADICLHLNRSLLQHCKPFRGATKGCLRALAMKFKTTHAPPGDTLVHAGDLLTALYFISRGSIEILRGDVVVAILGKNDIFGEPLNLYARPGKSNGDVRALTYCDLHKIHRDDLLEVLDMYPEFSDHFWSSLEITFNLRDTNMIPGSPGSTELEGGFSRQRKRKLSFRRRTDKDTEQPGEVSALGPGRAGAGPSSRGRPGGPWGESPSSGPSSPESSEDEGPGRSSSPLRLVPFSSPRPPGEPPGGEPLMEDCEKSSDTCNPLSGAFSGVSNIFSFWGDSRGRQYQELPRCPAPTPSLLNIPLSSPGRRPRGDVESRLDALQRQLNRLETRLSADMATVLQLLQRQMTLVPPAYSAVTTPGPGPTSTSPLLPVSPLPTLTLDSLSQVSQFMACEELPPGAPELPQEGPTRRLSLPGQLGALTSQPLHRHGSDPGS

SMILES | hERG current change (%, negative = inhibition) at 10uM [%]
O=C(NC1CCCc2ccccc21)c1cc(S(=O)(=O)N2CCOCC2)ccc1F (stereo not shown) | 6.48
O=C(CC(=O)Nc1ccc(Cl)cc1)N/N=C\c1cccc(F)c1 | 16.6
CNC(=O)c1cc2c(=O)n3cccc(C)c3nc2n(C(C)C)c1=N | -77.3
COc1ccc(NC(=O)C(=O)NCC(c2ccco2)N2CCc3ccccc3C2)cc1OC (stereo not shown) | -69.4
COc1ccccc1C(=O)N1CCC(N2CCN(c3ccccc3)CC2)CC1 | -8.58
C=CCc1c(C)nc(C)nc1N/N=C/c1ccccc1 | -19.2
CCOC(=O)N1CCN(Cc2nc(-c3ccc(OC)cc3)no2)CC1 | -4.74
Cc1ccc(C2(C)NC(=O)N(CC(=O)Nc3ccccc3C(=O)N3CCCCC3)C2=O)cc1 (stereo not shown) | 6.74
Cc1cc(Cl)c(C)c(S(=O)(=O)N2CCN(CC(=O)N3CCOCC3)CC2)c1Cl | -64.8
Cc1c(CN2CCC(C(=O)Nc3ccc(Oc4ccccc4)nc3)CC2)cnn1C | -32.8
O=C(Nc1ccc(N2CCOCC2)cc1N1CCOCC1)c1ccc([N+](=O)[O-])cc1 | 2.51
O=C(c1cccs1)N(CCN1CCCCC1)CC1CCCN(C2CCCC2)C1 (stereo not shown) | 1.03
CCCCCn1c(C)c2c(OCC)cccc(=O)c2c1C | -69
Cc1cc(NC(=O)/C=C\C(=O)O)c([N+](=O)[O-])cc1C | 11.6
COc1ccc(C2C(C#N)=C(C)NC3=C2S(=O)(=O)c2ccccc23)cc1 (stereo not shown) | -38.6
CC(=O)NC(C)c1cc(Cl)c2ccccc2c1O (stereo not shown) | 1.04
CCOC(=O)CSc1nc(N)nc(C)c1Cl | 13.4
Br.N=c1n(CCN2CCOCC2)c2ccccc2n1CC(=O)c1cccc([N+](=O)[O-])c1 | -42.2
COc1ccc(C2C(C#N)=C(N)N(c3sc4c(c3C#N)CCCC4)C3=C2C(=O)CC(C)(C)C3)cc1 (stereo not shown) | -2.99
Cc1ccc(COCCN2CCN(S(=O)(=O)c3ccccc3)CCC2=O)cc1 | -0.87
O=C(Nc1ccc(Cl)cn1)c1ccc(Br)c(S(=O)(=O)N2CCCCC2)c1 | 18.7
O=C1CCN(Cc2ccccc2)CCN1CCOc1ccccc1 | -10.4
O=C(Cc1c(F)cccc1Cl)NCCCn1ccnc1 | -24.6
Cc1ccn(CCC(=O)O)n1 | 26.6
COc1ccc(N2CCN(C(CNC(=O)c3ccc4c(c3)OCO4)c3cccnc3)CC2)cc1 (stereo not shown) | -16.2
